Where “and” joins values, the source holds several entries; their conditions need not be identical. Equal values may be shown once. Some structures have more than one record in an assay (separate samples or runs), and their calls can disagree. Calls of active or inactive are those of the source. Rule for the calls: active = hit-call score of the fitted dose curve at least 0.9, where 1 is the maximum; inactive = score below 0.9.

Read-out in assay [1]: TIMP metallopeptidase inhibitor 1 (TIMP1), TIMP1 (gene 7076)
Kind of assay: BSK_hDFCGF_TIMP1: BioMAP Diversity Plus: hDFCGF Assay for TIMP metallopeptidase inhibitor 1 (TIMP1) Biomarker Activity (AID 2283062). The settings on record: primary human foreskin fibroblasts; actives raise or lower the signal. The method in brief:
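Bidirectional curve fitting against DMSO baseline yielded this endpoint, based on ELISA detection of TIMP-1 in primary human foreskin fibroblasts exposed to compound for 24 h.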

Read-out in assay [2]: Monokine induced gamma interferon (MIG), CXCL9 (gene 4283)
Description: BSK_hDFCGF_MIG: BioMAP Diversity Plus: hDFCGF Assay for Monokine induced gamma interferon (MIG) Biomarker Activity (AID 2283063). As to conditions: primary human foreskin fibroblasts; actives raise or lower the signal. The gist of the method:
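Endpoint derived by bidirectional fitting relative to DMSO; MIG quantified via ELISA in primary human foreskin fibroblasts harvested 24 h after dosing.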

Read-out in assay [3]: Matrix Metallopeptidase 1 (MMP1), MMP1 (gene 4312)
Kind of assay: BSK_hDFCGF_MMP1: BioMAP Diversity Plus: hDFCGF Assay for Matrix Metallopeptidase 1 (MMP1) Biomarker Activity (AID 2283064). The settings on record: primary human foreskin fibroblasts; actives raise or lower the signal. The method in brief: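 Primary human foreskin fibroblasts exposed to chemicals for 24 h; MMP1 measured by ELISA. Cytotoxicity tracked by SRB staining in parallel cultures; bidirectional fit relative to DMSO.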

Read-out in assay [4]: Vascular cell adhesion molecule 1 (VCAM1), VCAM1 (gene 7412)
Description: BSK_hDFCGF_VCAM1: BioMAP Diversity Plus: hDFCGF Assay for Vascular cell adhesion molecule 1 (VCAM1) Biomarker Activity (AID 2283065).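 Note: VCAM-1 protein level quantified by ELISA after 24 h chemical exposure.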 As to conditions: primary human foreskin fibroblasts; actives raise or lower the signal. The method in brief:
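Measured after 24 h chemical treatment of primary human skin fibroblasts, VCAM-1 was detected by ELISA and concentration-response analysed in both directions versus DMSO vehicle.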

Read-out in assay [5]: Plasminogen activator inhibitor-1 (PAI1), SERPINE1 (gene 5054)
Kind of assay: BSK_hDFCGF_PAI1: BioMAP Diversity Plus: hDFCGF Assay for Plasminogen activator inhibitor-1 (PAI1) Biomarker Activity (AID 2283066). The settings on record: primary human foreskin fibroblasts; actives raise or lower the signal. The gist of the method: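 PAI-1 levels, determined by ELISA, served as the endpoint in human foreskin fibroblast cultures exposed to compound for 24 h, with DMSO as baseline.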

Read-out in assay [6]: Intercellular Adhesion Molecule 1 (ICAM1), ICAM1 (gene 3383)
Description: BSK_KF3CT_ICAM1: BioMAP Diversity Plus: KF3CT Assay for Intercellular Adhesion Molecule 1 (ICAM1) Biomarker Activity (AID 2283067). As to conditions: primary human keratinocytes with fibroblasts; actives raise or lower the signal. The method in brief: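 Bidirectional curve fitting against a DMSO baseline was applied to ICAM-1 ELISA signal from primary human skin co-cultures harvested 24 h after treatment, with SRB staining of parallel wells for overt cytotoxicity.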

Read-out in assay [7]: Interferon-gamma inducible Protein 10 (IP10), CXCL10 (gene 3627)
Kind of assay: BSK_KF3CT_IP10: BioMAP Diversity Plus: KF3CT Assay for Interferon-gamma inducible Protein 10 (IP10) Biomarker Activity (AID 2283068). The settings on record: primary human keratinocytes with fibroblasts; actives raise or lower the signal. The method in brief: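 ELISA read-out of IP-10 after 24 h chemical dosing of human skin primary co-culture (keratinocytes, foreskin fibroblasts). Gain or loss of signal relative to DMSO, bidirectional curve fit.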

A short description of assay [8]: BSK_KF3CT_SRB: Viability Assessment in the BioMAP Diversity Plus: KF3CT Assay (AID 2283069).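 Note: total protein by sulforhodamine B staining as a cytotoxicity measure; read 24 h after compound addition; fitted for both signal gain and loss against DMSO baseline.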 The settings on record: primary human keratinocytes with fibroblasts. The method in brief:
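Human keratinocyte and foreskin fibroblast co-culture exposed to chemical for 24 h. Total protein measured in parallel cultures by 0.1% sulforhodamine B staining after 10% TCA fixation, read at 560 nm; bidirectional fit relative to DMSO.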

Read-out in assay [9]: Interleukin-1 alpha (IL1a), IL1A (gene 3552)
Description: BSK_KF3CT_IL1a: BioMAP Diversity Plus: KF3CT Assay for Interleukin-1 alpha (IL1a) Biomarker Activity (AID 2283070). As to conditions: primary human keratinocytes with fibroblasts; actives raise or lower the signal. The gist of the method:
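Primary human keratinocyte plus foreskin fibroblast co-culture, dosed and measured at 24 h in 96-well plates. IL-1a level quantified by ELISA; bidirectional fit relative to DMSO.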

Read-out in assay [10]: TIMP metallopeptidase inhibitor 2 (TIMP2), TIMP2 (gene 7077)
Kind of assay: BSK_KF3CT_TIMP2: BioMAP Diversity Plus: KF3CT Assay for TIMP metallopeptidase inhibitor 2 (TIMP2) Biomarker Activity (AID 2283071). As to conditions: primary human keratinocytes with fibroblasts; actives raise or lower the signal. The gist of the method:
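Keratinocyte–fibroblast co-culture, 24 h exposure; TIMP-2 ELISA, DMSO-normalised bidirectional fit. Parallel SRB (0.1%, TCA-fixed, 560 nm) total-protein staining gauges cytotoxicity.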

Read-out in assay [11]: Transforming growth factor beta 1 (TGFb1), TGFB1 (gene 7040)
Kind of assay: BSK_KF3CT_TGFb1: BioMAP Diversity Plus: KF3CT Assay for Transforming growth factor beta 1 (TGFb1) Biomarker Activity (AID 2283072). As to conditions: primary human keratinocytes with fibroblasts; actives raise or lower the signal. The method in brief:
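Signal changes in either direction, relative to DMSO, define activity here. TGF-b1 is read by ELISA from a human keratinocyte-fibroblast co-culture 24 h post-dose.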

Read-out in assay [12]: C-C motif chemokine 2 (Homo sapiens) (UniProt P13500)
Description: BSK_KF3CT_MCP1: BioMAP Diversity Plus: KF3CT Assay for Monocyte Chemoattractant Protein 1 (MCP1/CCL2) Biomarker Activity (AID 2283073). The settings on record: primary human keratinocytes with fibroblasts; actives raise or lower the signal. The method in brief: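 Biomarker MCP-1 is measured by ELISA in primary human keratinocytes co-cultured with foreskin fibroblasts, 24 h after chemical treatment; DMSO serves as the negative control and activity baseline.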

Read-out in assay [13]: Matrix Metallopeptidase 9 (MMP9), MMP9 (gene 4318)
Kind of assay: BSK_KF3CT_MMP9: BioMAP Diversity Plus: KF3CT Assay for Matrix Metallopeptidase 9 (MMP9) Biomarker Activity (AID 2283074).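 For AC50: MMP9 protein level quantified by ELISA in the co-culture.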 As to conditions: primary human keratinocytes with fibroblasts; actives raise or lower the signal. The method in brief:
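Human keratinocyte and foreskin fibroblast co-culture exposed to chemicals for 24 h; MMP9 biomarker measured by ELISA, bidirectional fitting relative to DMSO; cytotoxicity tracked by SRB total protein staining in parallel cultures.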

Read-out in assay [14]: urokinase plasminogen activator (uPA), PLAU (gene 5328)
Description: BSK_KF3CT_uPA: BioMAP Diversity Plus: KF3CT Assay for urokinase plasminogen activator (uPA) Biomarker Activity (AID 2283075). The settings on record: primary human keratinocytes with fibroblasts; actives raise or lower the signal. The gist of the method: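 Primary human keratinocyte/foreskin fibroblast co-culture exposed to chemical; uPA measured by ELISA at 24 h. Bidirectional fit versus DMSO, with parallel SRB total-protein staining for cytotoxicity.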

Read-out in a further assay: CD40, CD40 (gene 958)
Kind of assay: BSK_LPS_CD40: BioMAP Diversity Plus: LPS Assay for CD40 Biomarker Activity (AID 2283076). The settings on record: primary human HUVEC with PBMC; actives raise or lower the signal. The gist of the method: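 Using a multiplexed primary human co-culture (umbilical vein endothelium plus PBMC), CD40 was read by ELISA 24 h after dosing, with cytotoxicity tracked by sulforhodamine B staining of parallel cultures and activity fitted bidirectionally versus DMSO.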

Read-out in assay [15]: E-selectin (Homo sapiens) (UniProt P16581)
Description: BSK_LPS_Eselectin: BioMAP Diversity Plus: LPS Assay for Eselectin Biomarker Activity (AID 2283077). The settings on record: primary human HUVEC with PBMC; actives raise or lower the signal. The gist of the method:
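Dose chemical onto LPS-driven HUVEC/PBMC co-culture; after 24 h, run ELISA for E-selectin; fit up- and down-going responses relative to DMSO control.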

Read-out in assay [16]: Interleukin-8 (IL8), CXCL8 (gene 3576)
Description: BSK_LPS_IL8: BioMAP Diversity Plus: LPS Assay for Interleukin-8 (IL8) Biomarker Activity (AID 2283078). The settings on record: primary human HUVEC with PBMC; actives raise or lower the signal. The gist of the method:
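In this LPS system, chemical-treated human umbilical vein endothelium/PBMC co-cultures were harvested at 24 h for IL-8 ELISA.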

Assay [17] is described as follows: BSK_LPS_SRB: Viability Assessment in the BioMAP Diversity Plus: LPS Assay (AID 2283079).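 Note: total protein by sulforhodamine B absorbance as a cytotoxicity measure; measured one day after compound addition; fitted in both directions against DMSO so loss or gain of signal counts.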 The settings on record: primary human HUVEC with PBMC. The method in brief: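 Cytotoxicity endpoint in human endothelial–PBMC co-culture: 24 h exposure, then SRB (0.1%) staining, 560 nm read.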
Read-out in assay [18]: Interleukin-1 alpha (IL1a), IL1A (gene 3552)
Description: BSK_LPS_IL1a: BioMAP Diversity Plus: LPS Assay for Interleukin-1 alpha (IL1a) Biomarker Activity (AID 2283080). The settings on record: primary human HUVEC with PBMC; actives raise or lower the signal. The method in brief:
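Primary human HUVEC and PBMC co-culture stimulated with LPS is dosed and harvested at 24 h. Both increases and decreases in ELISA-measured IL-1a are scored relative to DMSO.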

Read-out in assay [19]: Monocyte Chemoattractant Protein-1 (MCP1), CCL2 (gene 6347)
Kind of assay: BSK_LPS_MCP1: BioMAP Diversity Plus: LPS Assay for Monocyte Chemoattractant Protein-1 (MCP1) Biomarker Activity (AID 2283081).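 For AC50: secreted MCP-1 protein quantified by ELISA in culture supernatant.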 As to conditions: primary human HUVEC with PBMC; actives raise or lower the signal. The method in brief: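 Values derive from bidirectional fitting against DMSO of ELISA-measured MCP-1 in a human primary endothelial and mononuclear cell co-culture, 24 h after chemical addition under LPS activation.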

Sequence of E-selectin (Homo sapiens) (P16581 whole entry, looked up): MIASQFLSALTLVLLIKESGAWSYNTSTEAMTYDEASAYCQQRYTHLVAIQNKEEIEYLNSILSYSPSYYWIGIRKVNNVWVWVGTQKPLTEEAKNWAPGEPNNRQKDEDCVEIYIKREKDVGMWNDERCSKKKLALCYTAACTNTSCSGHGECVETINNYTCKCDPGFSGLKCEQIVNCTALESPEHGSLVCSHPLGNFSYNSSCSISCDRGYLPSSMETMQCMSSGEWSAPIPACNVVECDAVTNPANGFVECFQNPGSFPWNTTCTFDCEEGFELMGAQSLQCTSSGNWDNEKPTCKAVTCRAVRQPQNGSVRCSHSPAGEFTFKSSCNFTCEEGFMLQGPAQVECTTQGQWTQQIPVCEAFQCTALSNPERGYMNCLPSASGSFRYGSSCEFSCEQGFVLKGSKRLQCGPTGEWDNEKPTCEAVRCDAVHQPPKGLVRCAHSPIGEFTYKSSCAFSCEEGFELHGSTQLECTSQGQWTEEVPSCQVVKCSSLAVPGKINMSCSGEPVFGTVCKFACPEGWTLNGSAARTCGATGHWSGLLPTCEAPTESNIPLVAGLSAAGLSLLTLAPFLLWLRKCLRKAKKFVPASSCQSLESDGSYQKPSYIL

Usually AC50 stands for the midpoint of the concentration-response curve, whichever way the signal moves. Turning to `CCCCCOC(=O)COc1cc(N2C(=O)C3=C(CCCC3)C2=O)c(F)cc1Cl`, the result in assay [1], in assay [3], in [5], in assay [6], in assay [8] and in [9] was inactive. Also, the outcome in assay [11], in [12], in assay [14], in assay [15], in [17] and in assay [18] was inactive. The result in [19] was inactive. Besides, the AC50 in [2] was 4.64 µM (active); in [4], 14 µM (active); in assay [7], 31.9 µM (active); in [10], 13.4 µM (active); in assay [13], 20 µM (active); with CD40, CD40 (gene 958), 16 µM (active). In addition, the half-maximal activity concentration (AC50) in assay [16] is 20 µM (active).
Consider `O=C(O)c1ccccc1`, for which the result in [1], in [2], in assay [3], in assay [5], in [6] and in assay [7] was inactive. Further, the outcome in assay [8], in [9], in [10], in assay [11], in assay [12] and in assay [13] was inactive. Moreover, the outcome in [14] was “inactive”; with CD40, CD40 (gene 958), “inactive”; in assay [15], “inactive”; in assay [16] it was “inactive”; in assay [17], “inactive”; in assay [18], “inactive”. Also, the outcome in assay [19] was inactive.
Take `N#CSCSc1nc2ccccc2s1`: the AC50 in assay [1] was 1.63 µM (active) and 148 nM (active); in assay [2], 1.67 µM (active) and 1.3 µM (active); in [3], 1.82 µM (active) and 1.61 µM (active); in assay [5] it was 1.72 µM (active) and 627 nM (active); in assay [6], 7.09 µM (active) and 10.6 µM (active); in [7] it was 7.03 µM (active) and 11.6 µM (active). Also, the half-maximal activity concentration (AC50) is 5.31 µM (active) in assay [8]; 7.76 µM (active) and 11.4 µM (active) in assay [9]; 4.19 µM (active) and 10.2 µM (active) in [10]; 2.31 µM (active) and 11.1 µM (active) in assay [12]; 10.6 µM (active) and 10.3 µM (active) in assay [13]; 6.91 µM (active) and 11.5 µM (active) in [14]. Further, the AC50 with CD40, CD40 (gene 958) is 1.9 µM (active) and 5.14 µM (active); in [15], 3.96 µM (active) and 8.13 µM (active); in assay [16], 5.09 µM (active) and 9.38 µM (active); in assay [17], 8.07 µM (active) and 9.64 µM (active); in assay [18] it was 1.51 µM (active) and 4.83 µM (active); in assay [19], 6.17 µM (active) and 6.23 µM (active). Also, in assay [8], the result was inactive.

(Values after PubChem BioAssay (EPA / NIEHS).)
